The text below walks through data of the supplement of paper PMC9942566.

± gives the standard deviation of the averaged measurements.

The first experiment relates to Serratia marcescens K904 PosmB-luxCDABE reporter (pMQ747). The experiment can be described thus: PosmB-lux reporter fold induction (RLU/OD600 relative to no-compound control), highest over Biolog concentrations; higher = stronger Rcs reporter activation. Conditions: Biolog plate: PM13; well positions: C9-12; wild type K904; 4 h. As to the method: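 Serratia marcescens K904 (wild type) or its isogenic ΔrcsB mutant, carrying the Rcs-dependent PosmB-luxCDABE reporter plasmid pMQ747, was grown in LB at OD600 0.1 in Biolog Phenotype MicroArray plates PM11-20 for 4 h at 30-32°C. Each compound is present at 3-4 proprietary concentrations (not stated); per the Fig. S1 legend the value given is the highest fold over those wells. Three independent trials.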
`[K+].[K+].[O]=[Cr](=[O])([O-])[O-]` [Potassium chromate]: the “PosmB-lux reporter fold induction” value was 2.55 ± 0.8.

Staying with this experiment, now noted: Biolog plate: PM18; well positions: G5-8; wild type K904; 4 h.
As to `Nc1n[nH]c(N)n1` [3,5-diamino-1,2,4-triazole (Guanazole)], the “PosmB-lux reporter fold induction” value was 1.96 ± 0.29.
